# Results as given in PubChem BioAssay (NCI).
# About 83,000 compounds went through this panel and 20% of them were active in at least one assay; those are over-represented in the sample as a whole.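 Method: cells in 96-well plates; compound added at one concentration; 48 h incubation; percent growth measured; values under 10 scored active.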 A number with no mark means an inactive call. The source made the active and inactive calls.
# Tests used:
# Assay in all cases: NCI-60 one-dose screen, 48 h (100 = growth as untreated, 0 = no growth, -100 = all killed)
# Details in all cases: 10 µM unless noted
# NCI-H23 lung = tested on: NCI-H23 lung
# NCI-H226 lung = tested on: NCI-H226 lung
# NCI-H322M lung = tested on: NCI-H322M lung
# HOP-62 NSCLC = tested on: HOP-62 NSCLC
# NCI-H460 lung = tested on: NCI-H460 lung
# HOP-92 NSCLC = tested on: HOP-92 NSCLC
# NCI-H522 lung = tested on: NCI-H522 lung
# A549/ATCC NSCLC = tested on: A549/ATCC NSCLC
# 786-0 renal = tested on: 786-0 renal
# COLO 205 colon = tested on: COLO 205 colon
# DU-145 prostate = tested on: DU-145 prostate
# K-562 leukemia = tested on: K-562 leukemia
# MALME-3M melanoma = tested on: MALME-3M melanoma
# MDA-MB-231 breast = tested on: MDA-MB-231 breast
# RXF 393 renal = tested on: RXF 393 renal
# SF-268 CNS = tested on: SF-268 CNS
# SF-295 CNS = tested on: SF-295 CNS
# SF-539 CNS = tested on: SF-539 CNS
# UACC-257 melanoma = tested on: UACC-257 melanoma
# M14 melanoma = tested on: M14 melanoma
SMILES,growth (NCI-H23 lung),growth (NCI-H226 lung),growth (NCI-H322M lung) [%],growth (HOP-62 NSCLC),growth (NCI-H460 lung),growth (HOP-92 NSCLC),growth (NCI-H522 lung),growth (A549/ATCC NSCLC),growth (786-0 renal),growth (COLO 205 colon),growth (DU-145 prostate),growth (K-562 leukemia),growth (MALME-3M melanoma),growth (MDA-MB-231 breast),growth (RXF 393 renal),growth (SF-268 CNS),growth (SF-295 CNS),growth (SF-539 CNS),growth (UACC-257 melanoma),growth (M14 melanoma)
CC(C)(C)c1cc(-c2cc(-c3ccccc3)[nH]c(=O)c2C#N)cc(C(C)(C)C)c1,40.4%,3.42% (active),23.6,-40.2% (active),14.9%,-16% (active),41.8%,5.52% (active),23%,91.5%,34.5%,62.9%,37.6%,-21.4% (active),-2.55% (active),40.8%,0.897% (active),21.1%,43.1%,40.2%
Cn1cc(-c2cc(N)n3nc(-c4c[nH]c5ccc(Cl)cc45)cc3n2)c2cc(Br)cnc21,-58.6% (active),-12.5% (active),32.3,-22.4% (active),-58% (active),-76.8% (active),-71% (active),-64.9% (active),-93.7% (active),-91.6% (active),-71.6% (active),-63.7% (active),-79.1% (active),-73.4% (active),-70.4% (active),9.71% (active),-50.9% (active),-91.1% (active),-55% (active),-92.4% (active)
O=C(N/N=C/c1c[nH]c2ccccc12)Nc1ccc(F)c(Cl)c1,28.8%,65.6%,85.8,53.8%,23%,39.9%,-29.1% (active),39.4%,33.9%,33.7%,61.5%,15.4%,56.3%,61.3%,18.3%,39.7%,13.8%,27.3%,60.9%,33.7%
CN1CCN(c2ccc3c4c(cccc24)C(=O)N(c2cccc(-c4nn(-c5ccccc5)cc4-c4nc5ccccc5s4)c2)C3=O)CC1,97.9%,95.9%,111,114%,18.5%,71.7%,110%,97.9%,46.5%,91.1%,58.4%,-57.6% (active),74.4%,33.7%,72.9%,100%,112%,81.6%,119%,90.6%
COc1cc(C2CC(c3ccc(C(F)(F)F)cc3)=Nc3c(N)nc(N)nc3N2)ccc1Oc1nc(Nc2ccc(F)cc2)nc(N(C)C)n1 (stereo not given),82.2%,58.6%,90.8,81.2%,13%,33.3%,30%,45.9%,39.1%,39%,59.9%,7.52% (active),65.3%,29.5%,3.99% (active),53.3%,36.6%,51.4%,50.3%,28.2%
FC(F)(F)c1cc2c(Cl)ncnc2n1CCN1CCCCC1,34.8%,97.8%,64.2,76.3%,57.9%,94.3%,-80.1% (active),95.5%,92.5%,75.2%,50%,0.547% (active),86.9%,38.8%,80.8%,9.33% (active),80.9%,73.4%,73.6%,24.1%
COc1ccc2[nH]c(O)c(N=Nc3nc(-c4ccccc4)cs3)c2c1,23.9%,11.2%,26.5,21.3%,12.3%,-8.09% (active),8.94% (active),2.49% (active),-44.8% (active),30%,34.6%,28.9%,22.5%,60.1%,4.35% (active),17.1%,-8.96% (active),-11.9% (active),59.3%,55.6%
N#CC1=C(c2cccs2)Nc2c(c(-c3ccccc3)nn2-c2ccccc2)C12C(=O)Nc1ccc(Cl)cc12 (stereo not given),23.8%,51.6%,47.1,28.8%,6.17% (active),-8.79% (active),3.38% (active),24.4%,22.3%,-29.2% (active),50.5%,11.1%,76.3%,21.5%,-11.4% (active),23.2%,12.9%,20.5%,63.5%,16.5%
